Rango-impB inh = Rango-importin beta binding inhibition; Potency, µM (top dose mostly 92.2 µM), inactives show top-dose inhibition of complex formation; Q14974; Rango CFP/YFP FRET sensor + importin beta, 45 min; 0.031% of 340,000 active;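 further: potency means the concentration at half of the fitted maximal effect; 0% = DMSO wells and 100% = buffer wells lacking importin beta; nearly all actives have a fitted effect of over 15% in size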
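FRET biosensor Rango (snurportin 1 IBB between N-terminal EYFP and C-terminal Cerulean), 50 nM in PBS/1 mM DTT/0.02% Tween-20/0.1% BSA, preincubated 5 min RT with compound; 0.125 microM importin beta added, 45 min RT, CFP/YFP FRET ratio read.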
MBNL1-CUG inh = MBNL1-poly(CUG) RNA binding inhibition; Q9NR56; TR-FRET MBNL1-His/biotin-(CUG)12 binding, 665/545 ratio; Potency, µM (highest dose often 57.5 µM), for inactives: at the highest dose activity change, negative = inhibition, usual class: inhibitors; 0.036% of 280,000 active; active means well fitted inhibition curve with a large enough effect in the signal ratio, with a control signal flat, not every such curve was filed as active; inconclusive means small, poorly fitted or top-dose-only effect, or effect the other way, or a change in a side signal; inactive means no such curve, though single readings can be large or run the other way; the % refers to the signal ratio; further: potency means the concentration at half of the fitted maximal effect; on the % scale 0 is the no-effect control and ±100 the full control effect
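His-tagged MBNL1 binding to biotinylated (CUG)12 RNA was measured by TR-FRET using terbium anti-His antibody (0.055 ng/ul final) and streptavidin-XL665 (5 nM final). Compounds were titrated 92 nM to 58 uM; 60 min at room temperature.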
Rango dissoc inh = inhibition of RanGTP-driven Rango-importin beta dissociation | AID 540253 | Biochemical FRET Rango-importin beta, RanGTP-induced dissociation | O95149+P62826 | Potency, µM (highest dose often 46.1 µM), for the others: at the highest dose activity change, negative = inhibition | 0.071% of 340,000 active; further: potency means the concentration at half of the fitted maximal effect; % of control where 0% means no effect; nearly all actives have a fitted effect of over 45% in size
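Rango/importin beta premix (0.1/0.25 uM final), PBS + 1 mM DTT + 0.02% Tween-20 + 0.1% BSA; cpd 5 min RT; FRET pre-read; + RanGTP-RCC1 (0.6 uM Ran, 2 mM GTP, 0.2 uM RCC1); 45 min RT; FRET post-read, ex 430, em 486/530 nm.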
ClpP mod = qHTS Assay for Activators of ClpP; Potency, µM (series often up to 57.5 µM), inactives show top-dose activity change, negative = active; AID 651965, 2013; ATP-dependent Clp protease proteolytic subunit (Bacillus subtilis (strain 168)), P80244; purified B. subtilis ClpP, FRET peptide cleavage, 20 min; 1.9% of 340,000 active; active means well fitted falling curve with a large enough effect; inconclusive means small, poorly fitted or top-dose-only effect; inactive means no such curve, though single readings can be large or run the other way; further: potency means the concentration at half of the fitted maximal effect; the source files actives as falling curves though it sought activators and does not explain the sign; nearly all actives have a fitted effect of over 65% in size
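FRET quenching reversal measured ClpP activation: 10 microg/mL B. subtilis ClpP at pH 8 with the FRET-FV decapeptide, read at 430 nm after 320 nm excitation. The 20-min minus 0-min signal was scaled between DMSO/no-enzyme wells and ADEP (5.8 microM final).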
CBFb-RUNX1 inh = blocks binding between human CBF-beta and RUNX1; Q01196+Q13951; AlphaScreen CBFb-His/RUNX1-biotin binding, biochemical; 230,000 tested, under 10 active; Potency, µM (top dose mostly 59.8 µM), without a hit: at the highest dose activity, negative = inhibition, usual class: inhibitors; active means well fitted curve in the direction sought with a large enough effect; inconclusive means small, poorly fitted or top-dose-only effect, or effect the other way, or another doubt; inactive means no such curve, though single readings can be large or run the other way; further: % of control where 0% means no effect
Target sequence (Q01196 whole entry, looked up): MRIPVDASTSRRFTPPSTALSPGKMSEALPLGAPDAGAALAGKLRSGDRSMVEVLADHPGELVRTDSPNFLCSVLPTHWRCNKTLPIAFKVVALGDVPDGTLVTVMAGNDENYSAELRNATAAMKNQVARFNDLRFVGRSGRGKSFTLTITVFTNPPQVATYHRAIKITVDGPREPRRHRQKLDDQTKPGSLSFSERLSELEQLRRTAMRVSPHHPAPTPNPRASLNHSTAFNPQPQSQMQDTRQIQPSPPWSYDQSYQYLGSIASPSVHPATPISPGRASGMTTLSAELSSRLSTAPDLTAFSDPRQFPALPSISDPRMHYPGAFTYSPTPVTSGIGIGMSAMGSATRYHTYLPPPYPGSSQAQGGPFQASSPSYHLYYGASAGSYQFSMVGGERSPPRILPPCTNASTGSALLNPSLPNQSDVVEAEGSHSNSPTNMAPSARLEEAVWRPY
Target sequence (Q13951 whole entry, looked up): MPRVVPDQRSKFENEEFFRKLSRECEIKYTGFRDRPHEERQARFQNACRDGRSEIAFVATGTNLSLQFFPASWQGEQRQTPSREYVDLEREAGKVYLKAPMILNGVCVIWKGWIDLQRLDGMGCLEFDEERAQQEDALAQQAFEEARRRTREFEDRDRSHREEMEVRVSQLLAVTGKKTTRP
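Bead-based AlphaScreen assay; binding partners His-tagged CBF-beta and biotinylated RUNX1 at 30 nM each. Compound exposure 15 min after a 20-min protein preincubation; bead step 90 min; all steps at room temperature.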
* marks the source's active call; other numbers are inactive results; u = inconclusive; x = no result given. Only a selection was taken, and hits are over-represented in it overall. Unless noted, the call rests on the fitted dose curve.

SMILES	Rango-impB inh	MBNL1-CUG inh	Rango dissoc inh	ClpP mod	CBFb-RUNX1 inh
Nc1[nH]n2c(=O)c3c(nc2c1N=Nc1ccc(Cl)cc1)CCCC3	-3.8%	2.2%	-8.8%	-0.7%	1.2%
COc1ccc(CNC(=O)c2cc3cccc4c3n2CC(C)S4)c(OC)c1 (stereo unspecified)	x	x	x	14.1µM*	x
CC(C)CN1CC(C)C(=O)NC1=S (stereo unspecified)	3.2%	x	-9.0%	28.2µM*	x
O=S1(=O)NC2CCCCCN2c2ccc(F)cc21 (stereo unspecified)	-2.0%	0.5%	-12.4%	28.2µM*	5.3%
O=C1CC(O)(C(F)F)Oc2ccc3ccccc3c21 (stereo unspecified)	0.1%	13.1%	-0.1%	25.1µM*	-1.7%
Cc1c(C)n(Cc2ccccc2)c2ccc(C(=O)NCc3ccc(OC(C)C)cc3)cc12	x	x	x	17.8µM*	x
Fc1ccccc1N=C1NN=C(c2ccccc2)CS1	1.8%	2.5%	-5.2%	10µM*	-21.5%
COc1ccc(CCNc2ncnc3nc[nH]c23)cc1	x	x	x	0.7%	x
Fc1ccccc1-c1ccc(-c2nc3ccc(Cl)cn3c2Nc2ccc(Cl)cc2)o1	x	x	x	-11.4%	x
CCC(=O)N1CCc2cc(Br)cc(S(=O)(=O)CCC(=O)Nc3ccc(CC)cc3)c21	x	x	x	3.0%	x
O=c1[nH]c2cc3c(cc2cc1C(c1nnnn1Cc1ccccc1)N1CCN2CCCC2C1)OCCO3 (stereo unspecified)	u	10.4%	u	25.1µM*	-6.5%
COc1ccc2[nH]c(C(=O)O)c(CCC(=O)O)c2c1	0.6%	2.3%	4.4%	20µM*	8.4%
COc1ccc2oc(C(=O)Nc3nc(-c4ccccn4)cs3)c(C)c2c1	u	x	-9.1%	-28.7%	x
Cc1ccc(-c2cc(C)nc3ncnn23)cc1	0.2%	-3.0%	1.1%	4.7%	2.7%
CCOc1ccc(-c2cc(C(=O)N3CCC(C)CC3)c3ccccc3n2)cc1	-0.8%	x	-4.4%	31.6µM*	x
CCN1CCc2c(C#N)c(N3CCCCC3)nc(NCc3ccccc3)c2C1	u	18.0%	u	u	-8.5%
O=C(NCCc1nc2ccccc2n1CCCOc1ccccc1Cl)C1CCCCC1	x	x	x	2.4%	x
Cc1ccccc1CN1CCCN(CC(=O)Nc2ccc(F)cc2)S1(=O)=O	x	x	x	-0.7%	x
C=CCNc1nc(N2CCCCC2)c(C#N)c2c1CN(Cc1ccccc1)CC2	u	11.3%	u	28.2µM*	8.9%
COc1ccc2[nH]c(=O)c(C(c3nnnn3CC3CCCO3)N3CCCCC3)cc2c1 (stereo unspecified)	1.8%	-4.8%	8.2%	x	7.2%
COc1ccc2oc(C(=O)Nc3nc4ccc(S(C)(=O)=O)cc4s3)c(C)c2c1	-2.6%	x	3.9%	15.8µM*	x
CCC(=O)Nc1c(-c2ccc(C)cc2)c(=O)c2ccccc2n1C	-1.1%	2.3%	7.7%	x	x
COc1ccc2c(c1)O/C(=C\c1sccc1C)C2=O	u	13.1%	10.3µM*	-0.1%	1.4%
CCOc1cc(S(=O)(=O)NC2CC2)c(OCC)cc1-n1cnnn1	0.0%	1.0%	-5.1%	31.6µM*	2.3%
CCOC(=O)c1[nH]c2cc3c(cc2c1NC(=O)CN1CCC2(CC1)OCCO2)OCO3	1.4%	u	-12.6%	u	2.7%
SMILES	Rango-impB inh	MBNL1-CUG inh	Rango dissoc inh	ClpP mod	CBFb-RUNX1 inh
CC(=O)Nc1cccc(NC(=O)CSc2ccc(C(F)(F)F)cc2[N+](=O)[O-])c1	3.4%	3.4%	9.1%	0.0%	-3.8%
c1ncc2snnc2n1	x	x	x	-2.4%	x
CCOC(=O)c1cc(-c2ccc(C)cc2)n(CCC(=O)NCCc2ccc(C)cc2)c1C	x	x	x	-27.8%	x
Oc1ccc(Cl)cc1C=Nc1ccc2c3c(cccc13)CC2	u	x	1.4%	0.2%	3.3%
CCN1CCCC1Cn1cnc2c([nH]c3cccc(Cl)c32)c1=O (stereo unspecified)	5.7%	-6.8%	1.2%	31.6µM*	0.0%
Cc1ccc(-n2ncc(C(=O)NC3CCCCC3)c2C2CCN(C(=O)OC(C)(C)C)CC2)cc1	x	x	x	-0.9%	x
CCOC(=O)CC1(CC)Oc2ccccc2N1S(=O)(=O)c1ccc(C)cc1 (stereo unspecified)	x	x	x	0.8%	x
COc1ccc(OC)c(CCNC(=O)C(C)n2c(C)c3cnn(-c4ccccc4)c(=O)c3c2C)c1 (stereo unspecified)	x	x	x	1.2%	x
COc1ccc(NC(=O)c2oc3ccccc3c2NC(=O)Cc2coc3c(C)c(C)ccc23)cc1	x	x	x	-20.5%	x
O=C(CC(=O)N/N=C/c1ccc(C(=O)O)cc1)NCCc1ccccc1	-0.4%	15.5%	-7.3%	2.3%	x
COc1cc(OC)cc(C(=O)N=c2sc3ccccc3n2C)c1	-0.7%	5.0%	-4.4%	3.8%	5.1%
O=C(CSc1cn(CC(=O)N2CCCCC2)c2ccccc12)Nc1ccccc1F	x	x	x	-4.8%	x
COc1cc(N(C)C)c(OC)cc1/C=C1\Cc2ccccc2C1=O	x	x	x	-5.0%	x
COCCn1c(=NC(=O)c2ccc(S(=O)(=O)N3CCc4ccccc4C3)cc2)sc2cc(S(N)(=O)=O)ccc21	-2.5%	u	0.0%	14.1µM*	4.3%
O=C(O)c1cc(O)c2c(c1)[C@@H]([C@H]1c3cc(C(=O)O)cc(O)c3C(=O)c3c(O[C@@H]4O[C@H](CO)[C@@H](O)[C@H](O)[C@H]4O)cccc31)c1cccc(OC3O[C@H](CO)[C@@H](O)[C@H](O)[C@H]3O)c1C2=O (stereo partly specified)	u	x	10.5%	-2.4%	x
CCn1c(SCC(=O)N2CCC(C)CC2)nnc1-c1ccc(S(=O)(=O)N2CCN(C)CC2)cc1	-0.2%	-0.8%	0.7%	31.6µM*	7.6%
CCN(CC)c1ccc(C2C(C(=O)Nc3ccccn3)=C(C)NC3=C2C(=O)CC(C)(C)C3)cc1 (stereo unspecified)	u	3.5%	u	-0.9%	-5.9%
CCOc1ccc(C(=O)NCCc2sc(-c3ccc(F)cc3)nc2C)cc1	x	x	x	25.1µM*	x
CCOC(=O)c1cnn(-c2nc(-c3cccc(F)c3)cs2)c1C(F)(F)F	-0.3%	-9.3%	-11.5%	28.2µM*	26.1%
CCOC(=O)CSc1nc(-c2ccc3c(c2)OCO3)ccc1C#N	u	12.2%	-19.3%	25.1µM*	u
CCOC(=O)N1CCN(CC(=O)Nc2c(C(=O)OC)[nH]c3ccc(Cl)cc23)CC1	-3.9%	9.0%	18.7%	u	6.3%
CCOC(=O)c1ccc(NC(=O)c2ccc3c(c2)c(C)c(C)n3Cc2ccc(F)cc2)cc1	x	x	x	17.8µM*	x
Cc1nc2ccc(NC(=O)N3CCCCC3)cc2nc1C	u	28.9%	-9.4%	14.1µM*	-6.1%
COc1cccc(NC(=O)CSC2=Nc3ccccc3C3=NC(CCC(=O)NCCc4ccccc4)C(=O)N23)c1 (stereo unspecified)	x	x	x	-28.3%	x
CCOC(=O)COc1ccc2nsnc2c1Cl	3.5%	u	1.5%	35.5µM*	4.5%
CC(=O)Nc1cccc(OCC(=O)NS(=O)(=O)c2ccc(Cl)cc2)c1	0.1%	5.1%	13.2%	31.6µM*	5.5%

Screening data from PubChem.
